GDH-TPI counter-1 – counter-screen for M. tuberculosis FBA inhibitors: GDH-TPI coupled enzymes. GDH-TPI coupled enzyme counterscreen, NADH absorbance. inhibition, % at 4.8 µM. actives 1.2% (n = 360,000); in the data active = inhibition above about 30%;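 note: 0% = DMSO wells and 100% = wells lacking the enzyme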
Mtb bLac sens – beta-lactam sensitization of Mtb H37Rv; AID 434955; M. tuberculosis H37Rv growth with meropenem, percent inhibition; inhibition, % at 25 µM; actives 0.27% (n = 330,000);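 note: growth measured after seven days incubation then overnight dye step; 0% = bacteria only wells and 100% = bacteria with antibiotic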
PriA SSB inh – inhibitors of Klebsiella pneumoniae PriA binding to SSB C-terminal tail. actives 0.6% (n = 430,000). AlphaScreen SSBct-PriA binding, biotinylated peptide. inhibition, % at 33 µM. AID 1272365; in the data active = inhibition mostly above about 37%, no sharp cut-off; inactive = mostly below about 20%;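 note: plate controls were negative control peptide for no effect and reference peptide for full effect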
Rv3671c inh – Rv3671c (M. tuberculosis) protease inhibition; inhibition, % at 5.96 µM; actives 0.048% (n = 320,000); P9WHR9; in the data active = inhibition above about 38%;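 note: extracellular domain of Rv3671c used as enzyme; 0% = enzyme with DMSO and 100% = no enzyme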
FBA Mtb inh – inhibits M. tuberculosis FBA enzyme; P9WQA3; purified M. tuberculosis FBA, fluorescence read-out; inhibition, % at 1 µM; actives 2.3% (n = 360,000); in the data active = inhibition above about 27%;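 note: 0% = vehicle and 100% = reference inhibitor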
Mtb UGM inh – inhibitors of M. tuberculosis UDP-galactopyranose mutase. actives 0.06% (n = 320,000). inhibition, % at 10 µM. purified UGM, fluorescence polarization probe displacement; in the data active = inhibition above about 10%, passing the limit was not always enough; inconclusive = no clear call, values can overlap the other calls
Target sequence (P9WIQ1 whole entry, looked up): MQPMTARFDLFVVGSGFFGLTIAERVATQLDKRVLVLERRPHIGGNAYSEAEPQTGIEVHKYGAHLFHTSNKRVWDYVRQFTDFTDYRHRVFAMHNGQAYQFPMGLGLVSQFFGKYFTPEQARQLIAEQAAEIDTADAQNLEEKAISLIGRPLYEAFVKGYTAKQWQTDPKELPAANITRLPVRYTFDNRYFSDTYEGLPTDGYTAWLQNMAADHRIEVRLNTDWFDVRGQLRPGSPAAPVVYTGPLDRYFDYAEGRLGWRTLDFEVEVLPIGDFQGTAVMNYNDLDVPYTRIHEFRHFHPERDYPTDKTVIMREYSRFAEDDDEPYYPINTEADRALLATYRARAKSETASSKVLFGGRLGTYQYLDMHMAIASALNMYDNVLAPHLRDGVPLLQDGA
Mtb FBA inh conf – Mtb FBA inhibition, confirmed; shares compounds with FBA Mtb inh; purified M. tuberculosis FBA, fluorescence read-out; inhibition, % at 1 µM; actives 78% (n = 5,600); AID 651616; in the data active = inhibition above about 27%;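 note: 0% = vehicle wells and 100% = reference inhibitor wells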
GDH-TPI counter-2 – GDH-TPI inhibition counter-screen for FBA inhibitors; inhibition, % at 1 µM; actives 81% (n = 5,600); shares compounds with FBA Mtb inh; GDH-TPI coupled enzyme counterscreen, fluorescence; in the data active = inhibition above about 10%
GDH-TPI dose – inhibits GDH-TPI coupling enzymes in dose response | shares compounds with FBA Mtb inh | GDH-TPI coupled enzyme assay, fluorescence, artifact counterscreen | IC50, µM | actives 79% (n = 170) | AID 652145
* hit, by the source's call; ? = inconclusive; · = no result shown; + = active, no number. In the library only some 3.2% were active in any assay of this set; here they are far more common. Unless noted, the rule behind the calls is not given here.

SMILES	GDH-TPI counter-1	Mtb bLac sens	PriA SSB inh	Rv3671c inh	FBA Mtb inh	Mtb UGM inh	Mtb FBA inh conf	GDH-TPI counter-2	others
Cc1ccc2cc3cc(C(=O)NCc4ccco4)oc3nc2c1	34*	60	-1	0	46*	2	8	-5
CCn1cc(CCC(=O)O)c(C)n1	2	-3	-6	5	0	5	·	·
Cc1oc2cc(O)ccc2c(=O)c1N1C(=O)c2ccccc2C1=O	28	-39	2	5	10	0	·	·
CN(C(=O)Nc1ccc(Cl)c(Cl)c1)c1ccccc1C(=O)O	12	7	-9	-13	68*	-2	142*	134*
C[C@]12c3[nH]c4cc(-c5ccco5)ccc4c3CCN1C(=O)[C@@H](CC(=O)NCCN1CCOCC1)C[C@@H]2C(=O)N1CCOCC1	11	·	8	·	46*	·	+	+
Cc1c(OCC(=O)NC(Cc2ccc(Cl)cc2)C(=O)O)ccc2c3c(c(=O)oc12)CCCC3 (stereo not drawn)	7	-5	-6	8	6	-3	·	·
CCCCCNc1nc2sc3c(c2c(=O)n1-c1cccc(Cl)c1)CCN(C)C3	21	1	-3	-7	52*	2	109*	89*
COc1ccc2nc(-c3ccc(F)c(NC(=O)c4cc(Cl)ccc4Cl)c3)cn2n1	·	·	2	·	·	·	·	·
C/C(=N\NC(=O)c1ccc(F)cc1)c1ccccn1	9	99	·	8	2	0	·	·
Nc1c(Cl)ncnc1N/N=C/c1ccccn1	·	100	·	-12	·	-2	·	·
CCOc1ccccc1NC(=O)CSc1nc2nc(-c3cccs3)cc(C(F)(F)F)c2c(=O)[nH]1	13	5	6	-49	58*	1	73*	50*
O=C(CSc1nc2c(cnn2-c2cccc(Cl)c2)c(=O)[nH]1)c1ccccc1	·	·	-7	·	·	·	·	·
Cc1cccc(C)c1NC(=S)Nc1ccccc1C(=O)NCc1ccco1	5	-4	-3	-7	39*	-3	25	7	GDH-TPI dose=>10
COc1ccccc1C1CC(c2cccs2)=Nc2ccccc2S1 (stereo not drawn)	6	94	15	-3	-1	-2	·	·
CCS(=O)(=O)Nc1ccccc1C(N)=O	-3	3	8	11	44*	0	14	0	GDH-TPI dose=4.3*
Cc1cc(C(=O)Nc2ccc3c(c2)C(=O)N(C)C3=O)n(C)n1	·	·	-4	·	·	·	·	·
COc1ccc(OC)c(-c2cc(C(=O)NC[C@@H](c3ccccc3Cl)N(C)C)n(C)n2)c1	·	·	8	·	·	·	·	·
COc1ccc2[nH]c(C(=O)NN=Cc3ccccc3OC)cc2c1	·	·	-2	·	·	·	·	·
COc1ccc(NC(=O)C2(C)Cc3c(-c4ccc(N(C)C)cc4)ccnc3O2)cc1OC (stereo not drawn)	16	·	·	·	29*	·	14	-2	GDH-TPI dose=1.2*
c1ccc(CCNc2ccnc3cc4ccccc4cc23)cc1	3	·	3	·	47*	·	-1	-1
COc1ccc(-n2c(C)cc(C=O)c2C)cc1Cl	-1	10	11	1	1	4	·	·
CCC1CCCCN1Cc1c(O)ccc2c(=O)c(-c3ccccc3)coc12 (stereo not drawn)	21	0	-7	-12	54*	1	41*	32*
COc1cc(C2c3c([nH]c(=O)[nH]c3=O)Nc3ccc4ccccc4c32)cc(OC)c1OC (stereo not drawn)	0	4	-7	18	34*	0	90*	75*
CC(C)=CCn1c2ccc(NC(=S)NC3CC3)cc2c(=O)n1C	-2	·	·	·	31*	·	88*	74*
Cc1ccccc1N(C(=O)c1snc(C(N)=O)c1N)C(C)C(=O)NC1CCCCC1 (stereo not drawn)	5	-7	-6	-1	32*	-1	54*	37*
SMILES	GDH-TPI counter-1	Mtb bLac sens	PriA SSB inh	Rv3671c inh	FBA Mtb inh	Mtb UGM inh	Mtb FBA inh conf	GDH-TPI counter-2	others
Nc1cc(Cl)ccc1C(=O)OCC(=O)NCc1cccs1	2	-6	-9	-5	56*	3	31*	21*
COC(=O)c1sc2cnccc2c1N	14	1	-7	-7	110*	1	91*	85*
O=C(CCCCCN1C(=O)c2cccc3cccc(c23)C1=O)NC1CCS(=O)(=O)C1 (stereo not drawn)	11	-6	12	1	39*	2	134*	117*
CCCCCCSc1ccc(-c2nc3cc(C)ccn3c2NC2CCCCC2)cc1	6	-5	-6	-1	7	4	·	·
CCOc1ccc(N2CCN(CC(=O)Nc3ccc(Cl)c(Cl)c3)C2=O)cc1	·	·	-10	·	·	·	·	·
CN(C)Cc1c(O)ccc2c(=O)c(Oc3ccccc3F)coc12	·	·	7	·	·	·	·	·
COc1ccc(/C=C2\Oc3ccccc3C2=O)cc1	12	-1	6	-5	84*	-2	18	8	GDH-TPI dose=1.6*
Cc1cc(NCCO)c2ccccc2n1	7	-6	-8	-9	0	-1	·	·
Cc1nc(NCCCO)c(C#N)c2c1COC(C)(C)C2	5	10	-9	-4	74*	1	113*	86*
C/C(=N\NC(=O)c1nnn(-c2nonc2N)c1COc1ccc(F)cc1)c1ccc(Cl)cc1	-2	-1	·	-1	29*	1	+	+
N#Cc1cnn2c(C(F)(F)F)cc(-c3ccccc3)nc12	15	7	-19	-14	7	2	·	·
COc1cc(C=NNc2nn3cnnc3c3ccccc23)ccc1O	·	·	-2	·	·	·	·	·
Cc1ccc(CN2CCSc3ccc(C(=O)NCc4ccco4)cc32)cc1	4	1	3	13	54*	-3	5	-1
Cc1cccc(C2=NN(c3ccccc3)[C@H](CO)[C@H]2c2ccc(Cl)cc2)c1	-4	·	-4	·	55*	·	4	-1
Cc1ccc(-n2c(O)c(C=NC3CCS(=O)(=O)C3)c3ccccc3c2=O)c(C)c1 (stereo not drawn)	8	-7	-3	-21	1	2	·	·
O=C(Nc1nc(CCC(=O)N2CCN(c3ccccc3Cl)CC2)cs1)c1cccs1	·	·	-9	·	·	·	·	·
COCc1nc2ccccc2[nH]1	·	·	-5	·	·	·	·	·
COc1ccc2nc(/N=C(\N)NC(=O)C(C)(C)C)nc(C)c2c1	5	96	·	7	46*	0	10	-4	GDH-TPI dose=3.6*
Cc1ccc(C(=O)NC(=S)NNC(=O)c2ccccc2)cc1	21	97	-14	9	0	1	·	·
Cc1cccc2[nH]c3c(N4CCC5(CC4)OCCO5)ncnc3c12	31*	-4	-11	4	41*	1	68*	52*
Cn1c(=O)c2c(nc(SCCN3CCCCC3)n2Cc2ccc(Cl)cc2)n(C)c1=O	-3	-1	-14	-5	44*	-2	80*	68*
